# The full list was thinned out, with hits kept by preference.
# CHX counter: Cycloheximide Counterscreen for Small Molecule Inhibitors of Shiga Toxin; AID 2314, 2010; cell reporter, cycloheximide protein synthesis inhibition counterscreen; actives 12% (n = 300,000); max response, %; in the data active = max response mostly above about 13%, no sharp cut-off; inactive = mostly below about 14%; note: read at 38.3 µM for the half of the compounds with a filed dose; 0% is about no effect
# NS1 inh: qHTS Assay for Inhibitors of Influenza NS1 Protein Function; Potency, µM (series often up to 46.1 µM), without a hit: at the top dose activity, positive = more growth; actives 0.4% (n = 270,000); AID 2326, 2010; calls by dose curve; note: potency is the fitted concentration of half-maximal effect; actives are rising curves; nearly all actives have a fitted effect of over 50% in size
#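 Read-out: OD600 growth recovery of NS1-expressing budding yeast. Cells grown overnight at 30C in -URA glucose medium, washed, resuspended and diluted 1:100 in 2% galactose assay medium, pH 6.0. Same strain lacking NS1 served as positive control.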
# Shiga toxin inh: A qHTS for Small Molecule Inhibitors of Shiga Toxin; inhibition, % at 38.7 µM; actives 9.2% (n = 290,000); Vero cells, Shiga toxin protein synthesis inhibition reporter; in the data active = inhibition mostly above about 28%, no sharp cut-off; inactive = mostly below about 43%; note: 0% is about no effect
# AmpC inh detg: qHTS Inhibitors of AmpC Beta-Lactamase (assay with detergent); AID 485294, 2010; P00811; actives 0.041% (n = 370,000); Potency, µM (titrated, usually from 114 µM), for inactives: at the highest dose activity change, negative = inhibition, hits mostly inhibitors; AmpC hydrolysis of nitrocefin, absorbance 480 nm, 0.01% Triton;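 note: potency is the fitted concentration of half-maximal effect; 0% = no-compound wells and -100% = no-enzyme wells; nearly all actives have a fitted effect of over 25% in size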
# Target sequence (P00811 whole entry, looked up): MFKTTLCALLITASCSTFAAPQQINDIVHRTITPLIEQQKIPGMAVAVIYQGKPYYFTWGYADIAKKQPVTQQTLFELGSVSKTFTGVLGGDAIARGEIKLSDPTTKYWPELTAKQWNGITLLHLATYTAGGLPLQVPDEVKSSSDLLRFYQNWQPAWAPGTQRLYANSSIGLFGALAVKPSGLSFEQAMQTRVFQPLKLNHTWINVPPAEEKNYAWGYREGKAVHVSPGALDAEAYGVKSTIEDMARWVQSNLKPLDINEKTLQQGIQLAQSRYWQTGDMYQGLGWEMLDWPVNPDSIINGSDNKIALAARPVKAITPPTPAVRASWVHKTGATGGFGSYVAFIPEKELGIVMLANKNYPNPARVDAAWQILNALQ
#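 20 mM phosphate pH 7.0 + 0.01% (detergent screen) or 0.0001% Triton X-100; 5.3 nM AmpC reagent; cpd preinc 15 min RT; nitrocefin (800 uM stock) to start; A480 q20 s × 4 min; Activity was normalised to no-enzyme and no-compound control wells.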
# AmpC no deterg: qHTS Inhibitors of AmpC Beta-Lactamase (assay without detergent); P00811; AmpC nitrocefin hydrolysis, absorbance 480 nm, 0.0001% Triton; Potency, µM (top dose mostly 57.1 µM), inactives show at the highest dose activity change, negative = inhibition, most hits filed as inhibitors; actives 0.52% (n = 330,000);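 note: potency is the fitted concentration of half-maximal effect; plate controls were no compound for no effect and no enzyme for full effect; nearly all actives have a fitted effect of over 20% in size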
#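 AmpC (5.3 nM in the dispensed reagent) in 20 mM phosphate pH 7.0 with 0.01% (detergent screen) or 0.0001% Triton X-100 was preincubated with compounds for 15 min at room temperature. Nitrocefin was then added from an 800 uM solution, and hydrolysis was followed at 480 nm.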
# Flu NS1 inh: Assay for Inhibitors of Influenza NS1 Protein Function: Hit Validation; shares compounds with NS1 inh; influenza NS1 function cell assay, 15-point titration; activity change, negative = inhibition, % at 32.9 µM; 1,400 tested, under 10 active; AID 492980, 2010; calls by dose curve; note: 0% is about no effect
# PR8 titer: Assay for Inhibitors of Influenza NS1 Protein Function: Influenza virus replication assay in MDCK cells infected with virus A/PR/8/34; virus titer (log TCID50), log10 TCID50 at 5 µM; MDCK infected influenza A/PR/8/34, virus titer TCID50; stronger effect = lower value; actives 30% (n = 95); shares compounds with NS1 inh; call rule not given here
# * marks the source's active call; other numbers are inactive results; ? = inconclusive; · = no result given; [ ] = dose if it differs, or a comment. Unless noted, calls come from the whole dose curve; as a rule, active = well fitted curve in the direction sought with a large enough effect; inconclusive = small, poorly fitted or top-dose-only effect, or another doubt; inactive = no such curve, though single readings can be large; an effect the other way counts as inactive or inconclusive.
SMILES,CHX counter,NS1 inh,Shiga toxin inh,AmpC inh detg,AmpC no deterg,Flu NS1 inh,others
Cc1[nH]c2ccccc2c1N=Nc1ccccc1C(=O)O,17*,4.5µM*,48*,-3%,-25%,15,
CC(C)c1ccc(Nc2nc(Cl)nc(Cl)n2)cc1,-1,-2%,·,-14%,-17%,·,
CCC(C)NC(=O)Cn1c(=O)n(-c2ccc(C)c(C)c2)c(=O)c2c3c(sc21)CCCCC3 (stereo unspecified),·,·,·,15%,·,·,
c1ccc(Cn2nnnc2C(c2ccccc2)N2CCN(c3nc4ccccc4s3)CC2)cc1 (stereo unspecified),-2,10µM*,10,?,-5%,-14,
Cc1ccc(C2N(c3ccc(F)cc3)C(=O)C3CCCN32)cc1 (stereo unspecified),0,1.8µM*,9,-9%,0%,-9,
Cc1nc2nc(CSc3nnc(C)s3)cc(=O)n2[nH]1,-3,7.9µM*,-10,6%,5%,3,
CC(C)(CN1CCCC1)NS(=O)(=O)c1ccc(Cl)cc1,-5,?,-2,-2%,-6%,-1,
COc1ccccc1C(=O)NCCC(=O)NCc1ccncc1,·,·,·,6%,-3%,·,
CC1(C)Cc2c(C#N)c(N3CCN(C(=O)c4ccco4)CC3)nc(-c3ccco3)c2CS1,0,7.9µM*,-9,4%,57%,-37,
Cc1c(Cl)c([N+](=O)[O-])nn1CC(=O)N1CCCC1,3,?,3,-13%,5%,6,
COc1ccccc1-c1nc2ccccc2nc1-c1ccccc1OC,-3,-2%,-10,-14%,-2%,·,
Cc1cc(Cl)c(C)c(S(=O)(=O)N2CCN(CC(=O)N3CCOCC3)CC2)c1Cl,·,·,·,2%,201%,·,
COc1ccccc1NC(=O)Nc1nnc(C(C)c2ccccc2)s1 (stereo unspecified),2,12%,12,7%,-6%,·,
C=CCN1CCc2cccc3c2C1Cc1ccc(O)c(O)c1-3 (stereo unspecified),·,11µM*,·,·,·,-20,
O=C(Cc1ccc(Cl)cc1)Nc1ccc(N2CCN(C(=O)c3ccco3)CC2)c(Cl)c1,9,0.28µM*,13,?,-8%,?,
CCOc1ccc(-c2cccc(NS(=O)(=O)c3ccccc3C(F)(F)F)c2)nn1,·,·,·,27%,·,·,
CCOC(=O)c1ccc(NC(=O)CSc2nc(C)cc(=O)[nH]2)cc1,-5,?,-16,0%,-29%,-10,PR8 titer=8
Cc1ccc(C)c(N2CCN(C(=O)CCNC(=O)Cn3ccc4ccccc4c3=O)CC2)c1,9,?,-13,4%,-15%,3,
O=C(Nc1ccc2c(c1)OCO2)c1cc(-c2ccc(Cl)cc2)on1,·,·,·,19%,·,·,
COc1ccc(C2/C=C\CN(S(=O)(=O)c3ccc4ccccc4c3)CC(=O)N2Cc2ccc(F)cc2)cc1 (stereo unspecified),14,2.8µM*,-2,-2%,0%,-31,PR8 titer=8
COc1cc(/C=N/n2c(-c3n[nH]c4c3CCC4)n[nH]c2=S)ccc1O,-2,5.6µM*,-3,?,-21%,?,
CC(C)(C)NC(=O)CN(Cc1ccc2c(c1)OCO2)C(=O)CNS(=O)(=O)c1ccccc1,-4,16%,-7,-10%,-11%,·,
O=S(=O)(c1ccccc1)c1cccc(S(=O)(=O)N2CCCCC2)c1,4,2µM*,7,6%,19%,-12,
Cc1cc(=O)n2nc(N3CCC(C(=O)Nc4ccc(Br)cc4F)CC3)sc2n1,·,·,·,4%,·,·,
COc1ccc(-c2cc(C(=O)OCC(=O)c3ccc(C)c([N+](=O)[O-])c3)c3ccccc3n2)cc1,4,?,8,8%,-21%,-37,
SMILES,CHX counter,NS1 inh,Shiga toxin inh,AmpC inh detg,AmpC no deterg,Flu NS1 inh,others
CC1(C)CC(=O)c2cc(C(=O)Nc3ccc(Br)cc3)c(=O)[nH]c2C1,·,·,·,-3%,·,·,
COc1ccccc1-n1c(SCC(=O)Nc2cccc(C(=O)O)c2)nnc1-c1ccccc1C,-4,13µM*,-7,?,-33%,30,
CC(=O)Nc1ccc(S(=O)(=O)Oc2ccc(C(=S)N3CCC(O)CC3)cc2)cc1,8,?,11,?,14%,-18,
O=C(c1cc(-c2ccncc2)nc2ccccc12)N1CCN(c2ccc(N3CCOCC3)nn2)CC1,2,?,26,2%,106%,-33,
O=C(COc1ccc(Cl)cc1Cl)N1CCN(C(=O)c2ccco2)CC1,-1,?,-8,-4%,24%,-4,
CC(C)Cn1c(CN2CCN(c3cccc(Cl)c3)CC2)nc2c1c(=O)[nH]c(=O)n2C,·,·,·,7%,·,·,
Cn1c(=O)[nH]c(=O)c2c1nc(Br)n2CC(O)COc1ccccc1 (stereo unspecified),9,7.1µM*,9,-4%,-21%,-2,
Cc1c(Nc2nc3ccccc3nc2NS(=O)(=O)c2cccc(Cl)c2)c(=O)n(-c2ccccc2)n1C,-3,8.9µM*,6,-1%,-10%,13,
COC(=O)c1ccc2c(c1)C(=O)/C(=C/c1ccc(C)cc1)O2,9,10µM*,30,-15%,-32%,9,
O=C(CSc1cn(CC(=O)N2CCOCC2)c2ccccc12)N1CCOCC1,2,?,-7,7%,2%,6,
CCN(CC)C(=O)CC(c1ccc(OC)cc1)c1c(OC)cc(OC)c2c(-c3ccccc3)cc(=O)oc12 (stereo unspecified),7,·,-2,·,·,·,
O=C(NCC1CCCO1)c1cccc2ccccc12 (stereo unspecified),-3,14%,-6,-10%,-15%,·,
Oc1ccccc1C=NC1=NN(c2cccc(C(F)(F)F)c2)CC1,5,-36%,3,?,-25%,·,
CCOc1cc(N2CCOCC2)c(OCC)cc1NC(=O)Cc1cccc2ccccc12,-2,13µM*,-5,-2%,38%,-3,
COc1ccc(NC(=O)c2cccc(S(=O)(=O)N3CCCCCC3)c2)cc1,7,5%,31,0%,-29%,·,
COc1ccc(-c2ccc(C(C)=O)cc2)cc1C1C2C=CCC(C)C2C(=O)N1Cc1ccccc1 (stereo unspecified),6,·,-6,·,·,·,
COC(=O)C1=C(C)N(Cc2ccccc2)C(=NCc2ccco2)N[C@H]1c1ccc(Br)cc1,-5,-15%,-5,·,·,·,
O=c1oc2ccc3ccccc3c2cc1-c1nnc(Nc2cccc(F)c2)s1,·,·,·,10%,·,·,
Cc1cc(C)n(CC(=O)N/N=C/c2ccccn2)n1,-2,-3%,14,-5%,-14%,·,
NC(=O)CSc1nnc(-c2cc(-c3ccc(Cl)cc3)nc3ccccc23)o1,-3,-3%,-9,-6%,19%[2.29 µM],·,
